# Screens deposited in PubChem BioAssay by National Center for Advancing Translational Sciences (NCATS).
# This is a sample that favours compounds with a hit; in the whole collection about 2.4% have one here.
# Pol kappa inh-1 = inhibitors of human DNA polymerase kappa. Q9UBT6. AID 588579. Potency, µM (top dose mostly 107 µM), for the others: at the highest dose activity, negative = inhibition, most hits filed as inhibitors. 400,000 compounds, 0.53% hits. purified Pol kappa, fluorescent DNA synthesis assay, 10 min; further: on the % scale 0 is the no-effect control and ±100 the full control effect
#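 Inhibition of 10 nM Pol kappa is measured by a fluorescent read-out at 0 and 10 min following addition of 50 nM substrate (final), with a 15-min room-temperature compound preincubation.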
# WRN helicase inh = blocks human WRN helicase | WRN helicase unwinding, fluorescent forked duplex, kinetic | Potency, µM (titrated, usually from 114 µM), for the others: at the top dose activity change, negative = inhibition, hits mostly inhibitors | 360,000 compounds, 0.46% hits; further: on the % scale 0 is the no-effect control and ±100 the full control effect; nearly all actives have a fitted effect of over 55% in size
#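 Kinetic fluorescence helicase assay: unwinding of a quenched forked DNA duplex (100 nM final) with 2 mM ATP final raises red fluorescence (525/598 nm). Compounds sat 15 min at room temperature with 20 nM WRN beforehand.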
# Pol iota inh = blocks human DNA polymerase iota activity | Q9UNA4 | Pol iota fluorescent replication assay, 10 min | Potency, µM (titrated, usually from 115 µM), for the others: top-dose activity, negative = inhibition, hits mostly inhibitors | 390,000 compounds, 1% hits
#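 Fluorescent replication assay read twice, at 0 min and 10 min after adding 50 nM (final) substrate. Enzyme (10 nM) and compounds were first incubated 15 min at room temperature; enzyme-free buffer wells were negative controls.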
# FEN1 inh = blocks human flap endonuclease 1 | Recombinant FEN1 flap cleavage, fluorescence, 15 min | Potency, µM (doses to about 114 µM), without a hit: at the highest dose activity change, negative = inhibition, most hits filed as inhibitors | 390,000 compounds, 0.35% hits; further: on the % scale 0 is the no-effect control and ±100 the full control effect; nearly all actives have a fitted effect of over 65% in size
#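 With each library titrated from low to high concentration, compounds met 10 nM FEN1 for 15 min at room temperature before 50 nM substrate was added; readings at 0 and 15 min fed four-parameter Hill curve fits.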
# Pol beta inh = DNA polymerase beta (human) inhibition; 340,000 compounds, 1.3% hits; P06746; Pol beta primer extension/strand displacement, fluorescence kinetic; Potency, µM (doses to about 114 µM), for the others: at the highest dose activity change, negative = inhibition, usual class: inhibitors; AID 485314; further: on the % scale 0 is the no-effect control and ±100 the full control effect
#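 Pol beta (10 nM) and compounds were preincubated 15 min at room temperature, then 50 nM substrate (final) started primer extension/strand displacement. Reads were taken at 0 and 10 min; concentration-response data were fitted to a four-parameter Hill equation.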
# Pol eta inh-1 = DNA polymerase eta (human) inhibition; Q9Y253; recombinant Pol eta, fluorescent DNA replication assay; Potency, µM (top dose mostly 114 µM), for inactives: at the highest dose activity change, negative = inhibition, usual class: inhibitors; 390,000 compounds, 1.2% hits; AID 588591; further: on the % scale 0 is the no-effect control and ±100 the full control effect
#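 Fluorescent replication assay: 50 nM final substrate added after a 15 min room-temperature compound preincubation with 10 nM enzyme. Signal taken at 0 min and again at 10 min.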
# Pol iota confirm = Human Pol iota inhibitor confirmatory assay; 1,500 compounds, 77% hits; Pol iota primer extension, TAMRA/BHQ fluorescence; shares compounds with Pol kappa inh-1; AID 720496; Potency, µM, usual class: inhibitors
# Pol kappa inh-2 = Pol kappa (human) inhibition, cherry-pick confirmation; shares compounds with Pol eta inh-1; purified Pol-kappa, fluorescent strand-displacement substrate; Potency, µM, usual class: inhibitors; 920 compounds, 76% hits; AID 720501
# Pol eta inh-2 = confirmation of human DNA polymerase eta inhibitors. shares compounds with Pol eta inh-1. Pol eta primer extension, TAMRA/BHQ fluorescence, 10 min. Potency, µM, most hits filed as inhibitors. 2,600 compounds, 64% hits. AID 720502
# Active calls of the source: *; ? = inconclusive; / = not tested or not shown; [ ] = another dose, or the depositor's remark. The call rests on the fitted dose curve; in most records, active means well fitted curve in the direction sought with a large enough effect; inconclusive means small, poorly fitted or top-dose-only effect, or another doubt; inactive means no such curve, though single readings can be large; an effect the other way counts as inactive or inconclusive. Potency means the concentration at half of the fitted maximal effect.
SMILES,Pol kappa inh-1,WRN helicase inh,Pol iota inh,FEN1 inh,Pol beta inh,Pol eta inh-1,Pol iota confirm,Pol kappa inh-2,Pol eta inh-2
N#C/C(=C\c1ccc(N2CCOCC2)o1)C(=O)NCC1CCCO1 (configuration not stated),-14%,3%,7%,-2%,?,-22%,/,/,/
O=C1CCCC2=C1C(c1ccc(O)c(O)c1)Nc1ccc3ncccc3c12 (configuration not stated),40µM*,?,13µM*,?,11µM*,35µM*,?,/,?
O=C(COC(=O)c1cncc(Br)c1)NCc1ccco1,79µM*,50µM*,?,-17%,22µM*,10µM*,24*,24*,?
CCOC(=O)C1=C(COC(=O)/C=C/c2ccco2)NC(=O)NC1C (configuration not stated),50µM*,?,14µM*,4%,/,11µM*,19*,/,27*
O=C(Nc1ccc(Cl)c([N+](=O)[O-])c1)c1ccncc1,-8%,-28%,0%,15%,9%,-17%,/,/,/
O=C(CCN1C(=O)/C(=C\c2ccco2)SC1=S)Nc1ccc(C(=O)O)c(O)c1,20µM*,50µM*,-93%,18µM*,100µM*,8.9µM*,19*,4.7*,5.4*
COc1ccc(NS(=O)(=O)c2ccc(I)cc2)cc1N1CCN(C)CC1,16%[60.1 µM],/,/,/,/,/,/,/,/
Cc1ccc(CNC(=O)c2ccc(CSCc3ccccc3Cl)o2)cc1,-1%[60.1 µM],/,0%,-13%,-18%,6%,/,/,/
C[C@@H](N)C1CCC(C(=O)Nc2ccncc2)CC1 (some centres not stated),-9%[60.1 µM],/,-3%[58.9 µM],/,9%[57.1 µM],-5%[57.1 µM],/,/,/
O=C(O)Cn1c(C(=O)Nc2nc(-c3ccccc3Cl)cs2)cc2ccccc21,-7%[19.4 µM],/,/,/,/,/,/,/,/
Cc1ccc2[nH]c(-c3ccc(F)cc3F)cc(=O)c2c1,-14%,/,/,/,/,/,/,/,/
COc1ccc(-c2ccc3c(c2)S(=O)(=O)c2cccc(C(=O)NCc4ccccc4Cl)c2C3=O)cc1OC,-2%,-32%[11.6 µM],10µM*,?,/,?,17*,/,27*
Cc1occc1C(=O)NCc1ccccc1,-7%,10%,0%,-4%,0%,-15%,/,/,/
O=C(N/N=C/c1cc(Br)c(Br)o1)c1ccc2c(c1)OCCO2,?,?,?,-22%,8.9µM*,13µM*,?,/,30*
O=C(COC(=O)c1cccs1)NCc1ccco1,?,?,20µM*,-5%,20µM*,14µM*,75*,/,85*
Cc1ccc[n+](-c2nc([O-])sc2C=O)c1,?,-17%[11.6 µM],?,-13%,?,22µM*,?,/,?
O=c1c(-c2ccc(O)cc2)coc2cc(O)cc(O)c12,-15%[60.1 µM],-1%,-1%[58.9 µM],24%[57.1 µM],?,-1%[57.1 µM],/,/,/
CCCn1ccc2c(OCC(=O)Nc3ccc(C(F)(F)F)cc3)cccc2c1=O,-4%[60.1 µM],/,15%,-4%,8%,-19%,/,/,/
Cc1nn(-c2ccccc2)c2c1N(CC(=O)N1CCN(c3cccc(Cl)c3)CC1)C(=O)CS2,-1%,/,16%,1%,2%,-15%,/,/,/
